The nature of experiment [1]: P. berghei load reduction in hepatocytes – cell-based, HepG2, luciferase luminescence, HepG2 viability, primary screen (AID 624349; in the data active = parasite load remaining mostly below about 12%, no sharp cut-off; inactive = mostly above about 10%;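 also: 100% = mean of DMSO negative control wells on the same plate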). The following applies: P. berghei liver stage in HepG2, luciferase luminescence, concentration not given here; parasite load remaining: stronger effect = lower value; viability: measured here: HepG2 viability without parasites.
Experiment [2] in a line: signal quenchers or enhancers, Cy5 substrate/SSB – biochemical, NIH Clinical Collection, E. coli SSB, artefact control for HCV NS3 helicase inhibitor project (AID 743268; call rule not given here). The following applies: Cy5-oligo bound E. coli SSB, fluorescence interference.
For experiment [3], the system named is Hepatitis C virus NS3 helicase. The experiment in a line: blockers of NS3h binding to DNA – biochemical, fluorescence polarization, NIH Clinical Collection, primary screen (AID 743270; call rule not given here). Conditions: NS3 helicase binding to Cy5-dT15 DNA, stronger effect = higher value, concentration not given here. A general note: Polarisation of emitted light reports the rotation of a fluorescent probe.

The target in experiment [4] is Single-stranded DNA-binding protein (Escherichia coli (strain K12)) (UniProt P0AGE0). The experiment is described as follows: SSB-ssDNA binding inhibitors – biochemical, fluorescence polarization, NIH Clinical Collection, counter-screen for HCV NS3 helicase inhibitor project (AID 743271; in the data active = inhibition above about 28%). The following applies: E. coli SSB-DNA binding, stronger effect = higher value, concentration not given here.

The nature of experiment [5]: compounds distorting NS3 helicase fluorescence signal – biochemical, NIH Clinical Collection, artefact control for HCV NS3 helicase inhibitor project (AID 743272; call rule not given here;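 also: HCV NS3 helicase with a Cy5 labelled single stranded DNA probe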). The following applies: fluorescence interference counterscreen, HCV NS3 helicase assay; stronger effect = lower value. Background: Counterscreens check selectivity or assay interference.
Experiment [6] has as its system Neuropilin-2 / VEGF-C interaction (human). The experiment is described as follows: small molecules blocking Neuropilin-2/VEGF-C interaction – biochemical, microplate binding format, z-score (AID 743281; call rule not given here). The following applies: microplate NRP2/VEGF-C binding assay; stronger effect = lower value.
Experiment [7] is described as follows: modulation of C. elegans fzo-1 (AID 1259413; call rule not given here;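 also: fzo-1 mutant C. elegans worms in liquid wells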). The following applies: C. elegans fzo-1 modulator screen, mean read-out; stronger effect = higher value.
A short description of experiment [8]: viability loss with induced miR-34 in A549 – imaging, A549 dox-inducible miR-34, nuclei and caspase counts, primary screen (AID 1347080;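 active = compounds whose cell count with miR-34 switched on is under 0.7 times the count with it off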). Conditions: A549 miR-34 inducible, Hoechst nuclei count, 48 h.
The nature of experiment [9]: galactose survival enhancers in mitochondrial complex I cybrids – cell-based, galactose medium, ATP luminescence, primary screen (AID 1645843;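 active = z-score of at least 1.8 in each of two replicates, scored against plate mean and spread of sample wells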;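 also: positive z means more ATP and so rescue of galactose-driven cybrid death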). The following applies: complex I mutant cybrid cells, 72 h, stronger effect = higher value.
The subject of another experiment is F380Y. The experiment in a line: BK channel mutant inhibitors and activators – cell-based, U2OS BacMam, thallium flux, beta subunits, selectivity assay, profiling panel (AID 1259406).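 Also: initial slope of Thallos dye fluorescence rise after thallium is added; log ratio against the mean of 0.3% DMSO vehicle wells on the same plate.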 The following applies: U2OS BacMam BK variants, at 30 µM.
Another experiment deals with F380Y/beta1. The experiment is described as above. The following applies: U2OS BacMam BK variants, at 30 µM.
For another experiment, the system named is F380Y/beta2Delta. Described as above. Conditions: U2OS BacMam BK variants, at 30 µM.
A further experiment concerns F380Y/beta4. Described as above. The following applies: U2OS BacMam BK variants, at 30 µM.
The target in experiment [10] is Calcium-activated potassium channel subunit alpha-1 (Homo sapiens) + Leucine-rich repeat-containing protein 26 (Homo sapiens) (UniProt Q12791+Q2I0M4). The description is as above. Conditions: U2OS BacMam BK variants, F380Y/Slo1WT/gamma1, at 30 µM.
The subject of a further experiment is R275C. The experiment is described as above. The following applies: U2OS BacMam BK variants, at 30 µM.
The next experiment concerns R275C/beta1. The description is as above. The following applies: U2OS BacMam BK variants, at 30 µM.
The next experiment concerns R275C/beta2Delta. The description is as above. Conditions: U2OS BacMam BK variants, at 30 µM.
Another experiment deals with R275C/beta4. The description is as above. The following applies: U2OS BacMam BK variants, at 30 µM.
The test system of another experiment is R275C/Slo1WT/beta2. Described as above. Conditions: U2OS BacMam BK variants, at 30 µM.
Where [11] appears, read: stronger effect = lower value, cell number ratio, induced over uninduced.
Where [12] appears, read: measured here: relative caspase fold change +Dox/-Dox.
[13] abbreviates: measured here: total cells with miR-34 induction, stronger effect = lower value.
[14] abbreviates: measured here: total cells without miR-34 induction.

The source made the active and inactive calls.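 The calls were made as follows, unless noted: active = thallium flux through the channel raised or lowered by more than 3 SD from vehicle-only wells, actives on both sides; inactive = the rest.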

Chain of Calcium-activated potassium channel subunit alpha-1 (Homo sapiens) + Leucine-rich repeat-containing protein 26 (Homo sapiens) (Q2I0M4 whole entry, looked up, one chain of several): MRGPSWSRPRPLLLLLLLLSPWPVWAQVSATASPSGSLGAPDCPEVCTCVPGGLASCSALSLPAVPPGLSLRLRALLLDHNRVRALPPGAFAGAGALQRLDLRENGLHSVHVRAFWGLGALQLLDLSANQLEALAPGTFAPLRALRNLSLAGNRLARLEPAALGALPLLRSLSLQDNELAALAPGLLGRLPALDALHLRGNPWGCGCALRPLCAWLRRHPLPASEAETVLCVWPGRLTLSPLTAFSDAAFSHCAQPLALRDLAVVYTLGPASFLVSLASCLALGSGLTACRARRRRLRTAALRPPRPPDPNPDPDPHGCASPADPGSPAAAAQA

For orientation: viability means a per cent measure of how many cells are alive, often set against a control. For orientation: inhibition means the drop in the measured response relative to a control, in per cent. In the case of `CN(CCO)CC(O)Cn1cnc2c1c(=O)n(C)c(=O)n2C` (configuration not stated) (tested in a mixture with another compound), the parasite load remaining in experiment [1] is 65% (inactive). In addition, in experiment [1], the viability stood at 66.2%. The fluorescence ratio was 0.97 (inactive) in experiment [2] and 0.94 (inactive) in experiment [5]. The inhibition is -0.22% (inactive) in experiment [3] and 0.39% (inactive) in experiment [4]. The z-score in [6] was -0.276 (inactive); in experiment [9], 0.47 (inactive). Also, the mean signal in experiment [7] is 208 (inactive). The fold change in experiment [8] (setting [11]) was 1.72 (inactive); in experiment [8] (setting [12]) it was 0.852. The values for the cell count in experiment [8] (setting [13]) and in experiment [8] (setting [14]) were 8830 and 5120, respectively. Further, the log fold change Tl+ flux in the experiment with F380Y was 0.0136 (inactive); in the experiment with F380Y/beta1 it was 0.0124 (inactive); with F380Y/beta2Delta it was -0.0171 (inactive); in the experiment with F380Y/beta4 it was 0.017 (inactive); in experiment [10] it was 0.0349 (inactive); in the experiment with R275C, -0.0477 (inactive). Moreover, the log fold change Tl+ flux in the experiment with R275C/beta1 was 0.0362 (inactive); in the experiment on R275C/beta2Delta, -0.03 (inactive); in the experiment with R275C/beta4, -0.00112 (inactive); with R275C/Slo1WT/beta2, 0.00717 (inactive).
Take `CO[C@H]1/C=C/O[C@@]2(C)Oc3c(C)c(O)c4c(O)c(c(C=NN5CCN(C)CC5)c(O)c4c3C2=O)NC(=O)/C(C)=C\C=C\[C@H](C)[C@H](O)[C@@H](C)[C@@H](O)[C@@H](C)[C@H](OC(C)=O)[C@@H]1C`: the parasite load remaining in experiment [1] was 23.7% (inactive). In experiment [1], this compound registered a viability of 94.3%. The fluorescence ratio in experiment [2] is 0.107 (active); in experiment [5], 0.87 (inactive). Also, the inhibition in [3] is -3.18% (inactive); in [4] it was 3.34% (inactive). Moreover, the fold change was 0.888 (inactive) in [8] (setting [11]) and 2.93 in [8] (setting [12]). Further, the cell count in experiment [8] (setting [13]) stood at 9180; in [8] (setting [14]), 10300. The z-score in experiment [9] is -1.41 (inactive). For the same compound, the log fold change Tl+ flux in the experiment on F380Y is 0.0886 (inactive); in the experiment with F380Y/beta1, -0.0407 (inactive); in the experiment on F380Y/beta2Delta, 0.125 (active); in the experiment on F380Y/beta4, 0.0159 (inactive); in experiment [10], -0.0449 (inactive); with R275C it was -0.067 (inactive). In addition, the log fold change Tl+ flux in the experiment with R275C/beta1 was 0.00744 (inactive); with R275C/beta2Delta, -0.0205 (inactive); with R275C/beta4, 0.0765 (inactive); in the experiment with R275C/Slo1WT/beta2 it was -0.0151 (inactive).
In the case of `CC1CC2C3CCC4=CC(=O)C=CC4(C)[C@@]3(Cl)C(O)CC2(C)C1(O)C(=O)CO` (some centres not stated), in [1], the parasite load remaining is 68.1% (inactive). In addition, the viability in [1] was found to be 67.8%. In addition, the values for the fluorescence ratio in [2] and in [5] were 0.98 (inactive) and 0.95 (inactive), respectively. The inhibition in experiment [3] is -0.22% (inactive); in experiment [4], -1.97% (inactive). In addition, the z-score in experiment [6] is 0.0119 (inactive); in experiment [9], 1.36 (inactive). For the same compound, in [7], the mean signal was 282 (inactive). Moreover, the fold change in experiment [8] (setting [11]) was 0.839 (inactive); in experiment [8] (setting [12]) it was 1.07. Besides, the cell count is 7120 in experiment [8] (setting [13]) and 8490 in experiment [8] (setting [14]). The log fold change Tl+ flux with F380Y is 0.104 (inactive); in the experiment on F380Y/beta1, 0.0975 (active); in the experiment on F380Y/beta2Delta, -0.00287 (inactive); in the experiment on F380Y/beta4 it was 0.0497 (inactive); in [10] it was 0.0373 (inactive); with R275C it was -0.0315 (inactive). Moreover, the log fold change Tl+ flux is 0.106 (active) with R275C/beta1, 0.0411 (inactive) in the experiment on R275C/beta2Delta, 0.0585 (inactive) in the experiment on R275C/beta4 and 0.0245 (inactive) in the experiment on R275C/Slo1WT/beta2.

These data come from PubChem BioAssay.
